The nature of experiment [1]: antimalarial activity against Dd2 strain (AID 2302;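 active = growth inhibition above 50% at the single 2 µM test dose, taken to imply half-maximal potency below 2 µM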;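 note: 0% = DMSO untreated growth and 100% = chloroquine plus artemisinin killed control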). The note with it: P. falciparum Dd2 in RBCs, LDH growth readout, 72 h; at 2 µM; active compounds read high.
Experiment [2] can be described thus: human hepatoma cell viability loss – ATP luminescence, cytotoxicity control for P. falciparum antimalarial project, primary screen (AID 2303;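 active = inhibition above 50%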;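 note: 0% = DMSO wells and 100% = digitonin-killed cells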). Conditions: HepG2 viability, 24-48 h, at 10 µM, active compounds read high.
Experiment [3] deals with L-lactate dehydrogenase (Plasmodium falciparum (isolate CDC / Honduras)) (UniProt Q27743). As to the kind of experiment: PfLDH activity inhibition – cell lysate, 3D7 strain, counter-screen for P. falciparum growth inhibition project (AID 2304).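 Note: 0% = vehicle and 100% = reference inhibitor.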 The note with it: P. falciparum 3D7 crude extract, LDH APAD/NBT absorbance; at 2 µM; active compounds read high.
Sequence of L-lactate dehydrogenase (Plasmodium falciparum (isolate CDC / Honduras)) (Q27743 whole entry, looked up): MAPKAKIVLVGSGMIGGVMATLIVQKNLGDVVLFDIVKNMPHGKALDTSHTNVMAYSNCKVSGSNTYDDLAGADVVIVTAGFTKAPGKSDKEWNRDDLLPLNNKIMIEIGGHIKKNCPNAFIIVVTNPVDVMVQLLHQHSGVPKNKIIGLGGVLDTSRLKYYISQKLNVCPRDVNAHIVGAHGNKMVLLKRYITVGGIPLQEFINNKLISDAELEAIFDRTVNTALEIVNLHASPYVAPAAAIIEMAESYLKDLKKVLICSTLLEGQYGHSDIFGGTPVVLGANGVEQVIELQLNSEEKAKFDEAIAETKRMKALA
Experiment [4] in a line: inhibition of 3D7 malaria parasite growth – strain 3D7 (AID 2306).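 Note: 0% = DMSO wells and 100% = chloroquine plus artemisinin control wells.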 Conditions: P. falciparum 3D7 erythrocytic growth, LDH absorbance, 72 h; at 2 µM; active compounds read high.
Experiment [5] deals with Calcium-dependent protein kinase 1 (Plasmodium falciparum (isolate 3D7)) (UniProt P62344). Nature of the experiment: PfCDPK1 kinase inhibitors, biochemical, TCAMS library (AID 1159585; cut-off not given, nearly all actives have IC50 up to about 0.98 µM;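 note: inhibitors leave more ATP so luminescence rises with inhibition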). The note with it: recombinant PfCDPK1, Kinase-Glo ATP depletion luminescence. In general terms: Kinase-Glo reads ATP consumption through a luciferase reaction.
Sequence of Calcium-dependent protein kinase 1 (Plasmodium falciparum (isolate 3D7)) (P62344 whole entry, looked up): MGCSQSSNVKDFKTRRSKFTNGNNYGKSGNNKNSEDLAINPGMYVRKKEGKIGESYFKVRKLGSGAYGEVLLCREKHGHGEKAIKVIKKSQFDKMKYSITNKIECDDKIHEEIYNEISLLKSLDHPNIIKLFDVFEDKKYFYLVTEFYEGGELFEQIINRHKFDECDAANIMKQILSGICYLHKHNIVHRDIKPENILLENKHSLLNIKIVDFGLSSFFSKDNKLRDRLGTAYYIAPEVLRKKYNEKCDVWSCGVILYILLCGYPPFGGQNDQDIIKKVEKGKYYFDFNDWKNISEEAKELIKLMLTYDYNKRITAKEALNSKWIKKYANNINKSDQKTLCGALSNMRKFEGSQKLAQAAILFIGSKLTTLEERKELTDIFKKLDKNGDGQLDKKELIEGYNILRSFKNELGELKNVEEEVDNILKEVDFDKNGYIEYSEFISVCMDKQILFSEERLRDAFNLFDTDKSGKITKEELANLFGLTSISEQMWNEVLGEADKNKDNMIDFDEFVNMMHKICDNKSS
Experiment [6] addresses Plasmodium falciparum protein kinase 6 (PK6, PF3D7_1337100) (UniProt Q8IDW1). As to the kind of experiment: PfPK6 kinase inhibitors, biochemical, TCAMS library (AID 1159586). Conditions: recombinant PfPK6, Kinase-Glo ATP depletion luminescence.
Experiment [7] addresses Protein kinase 7 (PK7), Plasmodium falciparum 3D7 (PF3D7_0213400) (UniProt Q7YTF7). Nature of the experiment: inhibition of Plasmodium PK7 catalytic activity – biochemical, TCAMS antimalarial set, Kinase-Glo luminescence (AID 1159587). Conditions: recombinant PfPK7, Kinase-Glo ATP depletion luminescence.
The target of experiment [8] is Calcium-dependent protein kinase 4 (Plasmodium falciparum (isolate 3D7)) (UniProt Q8IBS5). Nature of the experiment: PfCDPK4 kinase inhibitors, biochemical, TCAMS library (AID 1159588; cut-off not given, nearly all actives have IC50 up to about 0.91 µM). Conditions: recombinant PfCDPK4, Kinase-Glo ATP depletion luminescence.
Sequence of Calcium-dependent protein kinase 4 (Plasmodium falciparum (isolate 3D7)) (Q8IBS5 whole entry, looked up): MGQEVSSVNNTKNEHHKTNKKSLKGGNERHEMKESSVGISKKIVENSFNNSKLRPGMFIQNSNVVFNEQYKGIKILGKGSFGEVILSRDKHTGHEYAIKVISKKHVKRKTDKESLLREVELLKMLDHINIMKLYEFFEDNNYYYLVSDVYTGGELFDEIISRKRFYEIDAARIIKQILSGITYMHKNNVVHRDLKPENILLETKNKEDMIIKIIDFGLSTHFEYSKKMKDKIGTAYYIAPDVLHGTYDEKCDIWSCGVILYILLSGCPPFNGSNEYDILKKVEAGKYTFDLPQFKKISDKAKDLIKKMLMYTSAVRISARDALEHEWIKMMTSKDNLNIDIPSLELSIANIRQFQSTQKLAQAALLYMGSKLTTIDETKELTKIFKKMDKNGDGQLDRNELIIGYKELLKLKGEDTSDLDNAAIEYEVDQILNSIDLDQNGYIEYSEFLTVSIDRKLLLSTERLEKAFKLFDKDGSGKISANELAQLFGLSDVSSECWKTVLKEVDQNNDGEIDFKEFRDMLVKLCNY

Values without a mark were called inactive. For some of these results: Potency and affinity values are given separately. Calls of active or inactive are those of the source. Unless noted, the rule behind the calls is not given here.

Sequence of Protein kinase 7 (PK7), Plasmodium falciparum 3D7 (PF3D7_0213400) (Q7YTF7 1-343): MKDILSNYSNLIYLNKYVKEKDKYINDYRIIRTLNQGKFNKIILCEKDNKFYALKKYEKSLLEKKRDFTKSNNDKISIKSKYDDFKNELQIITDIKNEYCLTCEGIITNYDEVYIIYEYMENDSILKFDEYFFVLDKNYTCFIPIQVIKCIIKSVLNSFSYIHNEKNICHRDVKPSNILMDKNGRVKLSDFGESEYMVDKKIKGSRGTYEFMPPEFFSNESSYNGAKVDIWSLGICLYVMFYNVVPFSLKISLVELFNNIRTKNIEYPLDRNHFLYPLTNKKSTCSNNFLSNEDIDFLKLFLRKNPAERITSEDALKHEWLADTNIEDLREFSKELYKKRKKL
Sequence of Plasmodium falciparum protein kinase 6 (PK6, PF3D7_1337100) (Q8IDW1 1-305): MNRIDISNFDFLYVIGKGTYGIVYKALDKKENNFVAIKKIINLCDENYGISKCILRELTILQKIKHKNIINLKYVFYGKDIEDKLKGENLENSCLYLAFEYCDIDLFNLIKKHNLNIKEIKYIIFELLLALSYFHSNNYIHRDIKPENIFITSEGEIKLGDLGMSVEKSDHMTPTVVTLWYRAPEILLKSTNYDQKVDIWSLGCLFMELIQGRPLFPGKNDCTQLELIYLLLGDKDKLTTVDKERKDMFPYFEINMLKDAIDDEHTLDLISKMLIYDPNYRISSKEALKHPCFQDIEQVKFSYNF

Consider `N#Cc1cccc(NC(=O)Nc2cccc(-c3cccc(-c4nc5ccccc5[nH]4)c3)c2)c1`, for which the growth inhibition in experiment [1] was 96% (active); in experiment [4] it was 100% (active). For the same compound, the inhibition (in general, the drop in the measured response relative to a control, in per cent) in experiment [2] was 46%; in experiment [3], 3%. The outcome in experiment [5], in experiment [6], in experiment [7] and in experiment [8] was inactive.

In the case of `OC1CCCN(Cc2ccc(-c3cccc(-c4nc5ccc(F)cc5[nH]4)c3)cc2)C1` (stereo not given), the growth inhibition in experiment [1] was 49%; in experiment [4] it was 99% (active). In addition, the values for the inhibition in experiment [2] and in experiment [3] were 28% and -5%, respectively. In addition, the outcome in experiment [5], in experiment [6], in experiment [7] and in experiment [8] was inactive.

For `COc1ccc2nccc(C(=O)NC3CCC(CCN4CCc5cc(C#N)ccc5C4)CC3)c2c1` (stereo not given), the growth inhibition was 1% in experiment [1] and 97% (active) in experiment [4]. The inhibition in experiment [2] was 12%; in experiment [3], 1%. In addition, the result in experiment [5], in experiment [6], in experiment [7] and in experiment [8] was inactive.

In the case of `CN1CCN(c2ccnc3ccc(NC(=O)Nc4c(Cl)cccc4Cl)cc23)CC1`, the growth inhibition in experiment [1] is 12%; in experiment [4], 96% (active). Also, the inhibition in experiment [2] was 11%; in experiment [3], -1%. Moreover, the result in experiment [5], in experiment [6], in experiment [7] and in experiment [8] was inactive.

Consider `COc1cccc(-c2cccc(CNC3CCN(CC4Cn5c(=O)ccc6ccc(F)c4c65)CC3)c2)c1` (stereo not given), for which the results for the growth inhibition in experiment [1] and in experiment [4] were 15% and 99% (active), respectively. Also, the inhibition is 23% in experiment [2] and 4% in experiment [3]. The result in experiment [5], in experiment [6], in experiment [7] and in experiment [8] was inactive.

Regarding `O=C(Nc1cccc(Cl)c1Cl)N1CCc2cc3nccc(N4CCN5CCC[C@H]5C4)c3cc21`, the values for the growth inhibition in experiment [1] and in experiment [4] were 100% (active) and 98% (active), respectively. Moreover, the inhibition is 9% in experiment [2] and -1% in experiment [3]. Also, the result in experiment [5], in experiment [6], in experiment [7] and in experiment [8] was inactive.

`CCCCCCC(C)c1cc(OCCN(CC)CC)c2c(c1)OC(C)(C)C=C2c1ccncc1` (stereo not given): the growth inhibition in experiment [1] is 71% (active); in experiment [4] it was 90% (active). For the same compound, the values for the inhibition in experiment [2] and in experiment [3] were 14% and -1%, respectively. For the same compound, the result in experiment [5], in experiment [6], in experiment [7] and in experiment [8] was inactive.

Take `COc1cc2c(cc1OCCN1CCC(N3CCCCC3)CC1)N(C(=O)/C=C/c1ccccc1OC(F)(F)F)CC2`: the growth inhibition in experiment [1] is 93% (active); in experiment [4], 101% (active). The inhibition is 64% (active) in experiment [2] and -7% in experiment [3]. Moreover, the result in experiment [5], in experiment [6], in experiment [7] and in experiment [8] was inactive.

For `OC(CN1CCN(Cc2ccccc2)CC1)Cn1c(-c2ccccc2)c(-c2ccccc2)c2ccccc21` (stereo not given), the growth inhibition in experiment [1] is 97% (active); in experiment [4], 98% (active). Also, the inhibition in experiment [2] and in experiment [3] was -3% each time. The result in experiment [5], in experiment [6], in experiment [7] and in experiment [8] was inactive.

For `Cc1cc(C)cc(N2C(N)=NC(N)=NC2(C)C)c1`, the growth inhibition in experiment [1] is 6%; in experiment [4], 93% (active). Also, the figures for the inhibition in experiment [2] and in experiment [3] were 58% (active) and -4%, respectively. The result in experiment [5], in experiment [6], in experiment [7] and in experiment [8] was inactive.

On to `Cc1nc(N)nc(N)c1OCCCCCCOc1ccccc1`, for which the growth inhibition in experiment [1] was -3%; in experiment [4], 95% (active). For the same compound, the results for the inhibition in experiment [2] and in experiment [3] were 59% (active) and -2%, respectively. Besides, the result in experiment [5], in experiment [6], in experiment [7] and in experiment [8] was inactive.

On to `Cc1cc(N[C@@H](Cc2ccccc2)C(=O)NCc2cccs2)nc(Nc2ccccc2)n1`, for which the growth inhibition was 36% in experiment [1] and 96% (active) in experiment [4]. The figures for the inhibition in experiment [2] and in experiment [3] were 3% and -2%, respectively. Further, the outcome in experiment [5], in experiment [6], in experiment [7] and in experiment [8] was inactive.

In the case of `COc1ccc(Br)cc1/C=C/C(=O)Nc1cccc(C2CCN(C)CC2)c1`, the growth inhibition was 37% in experiment [1] and 95% (active) in experiment [4]. The inhibition in experiment [2] is 44%; in experiment [3], -2%. Moreover, the outcome in experiment [5], in experiment [6], in experiment [7] and in experiment [8] was inactive.

With `CC(=NNC(=S)NC(c1ccccc1)c1ccccc1)c1ccccn1`, the growth inhibition in experiment [1] was 97% (active); in experiment [4] it was 98% (active). Besides, the inhibition in experiment [2] was 45%; in experiment [3], -2%. For the same compound, the outcome in experiment [5], in experiment [6], in experiment [7] and in experiment [8] was inactive.

For the compound `O=C(Cc1ccc(Cl)cc1)Nc1cc(Cl)ccc1Cn1cnc(N2CCNCC2)cc1=O`, the results for the growth inhibition in experiment [1] and in experiment [4] were 2% and 97% (active), respectively. For the same compound, the inhibition in experiment [2] is 9%; in experiment [3], -4%. Also, the result in experiment [5], in experiment [6], in experiment [7] and in experiment [8] was inactive.

With `O=C(c1ccc(-c2ccc(-c3nc4ccc(C(F)(F)F)cc4[nH]3)s2)cc1)N1CCN(CCc2ccccc2)CC1`, the growth inhibition is 60% (active) in experiment [1] and 98% (active) in experiment [4]. The inhibition in experiment [2] was 23%; in experiment [3] it was -5%. Also, the outcome in experiment [5], in experiment [6], in experiment [7] and in experiment [8] was inactive.

With `Cc1[nH]c2ccc(-c3ccc(OC(F)(F)F)cc3)cc2c(=O)c1C#N`, the growth inhibition in experiment [1] is 97% (active); in experiment [4] it was 98% (active). Further, the inhibition in experiment [2] was -5%; in experiment [3] it was -9%. The outcome in experiment [5], in experiment [6], in experiment [7] and in experiment [8] was inactive.

On to `O=C(CCCCCCc1ccccc1)Nc1ccc2nc3c(c(NCc4ccccc4)c2c1)CCCC3`, for which the values for the growth inhibition in experiment [1] and in experiment [4] were 98% (active) and 101% (active), respectively. The inhibition in experiment [2] is 19%; in experiment [3] it was -3%. Besides, the outcome in experiment [5], in experiment [6], in experiment [7] and in experiment [8] was inactive.

In the case of `O=C(n1c(-c2cc3ccccc3n2C(=O)C(F)(F)F)cc2ccccc21)C(F)(F)F`, the growth inhibition was 80% (active) in experiment [1] and 94% (active) in experiment [4]. Further, the figures for the inhibition in experiment [2] and in experiment [3] were 30% and 5%, respectively. For the same compound, the outcome in experiment [5], in experiment [6], in experiment [7] and in experiment [8] was inactive.

Take `Cc1[nH]c(C)c(-c2ccc(Br)cc2)c(=O)c1Cl`: the growth inhibition is 77% (active) in experiment [1] and 94% (active) in experiment [4]. The inhibition in experiment [2] was 22%; in experiment [3], -2%. For the same compound, the outcome in experiment [5], in experiment [6], in experiment [7] and in experiment [8] was inactive.

Values taken from PubChem BioAssay.
